Consider 40 compounds from ChEMBL document CHEMBL3433997, “St. Jude Leishmania screening dataset” (2016).

The experiment has as its target Glucose transporter (Leishmania mexicana) (UniProt O61059). In words: ST_JUDE_LEISH: Cytotoxicity at 2uM final concentration against transgenic Leishmania Mexicana promastigotes LmGT2 that are glucose transport deficient and complemented with the L. Mexicana glucose transporter 2. Activity is measured by DNA content using SYBR green in vitro. It counts as functional.
Broadly, the inhibition is the change of the read-out against control, counted positive when it falls. On to `CO/C(=C\C=C\c1cc2cc(Cl)c(Cl)cc2[nH]1)C(=O)NCC(C)(C)CN(C)C`, for which the inhibition was 1.65%. The value for `CCNc1nc(OCC(F)(F)F)nc(N(c2ccccc2)c2ccccc2)n1` was 1.04%. Regarding `COc1ccccc1C1CCN(C2CCC(NC(=O)/C=C/c3cc(F)cc(F)c3)CC2)CC1` (stereo not given), the inhibition was -2.6%. The value for `Cc1cccc(-c2ccc(NC(=O)C3CCN(Cc4cccc(O)c4)CC3)cc2)c1` was -0.58%; that for `Cc1ccc(NC(=O)Nc2ccc(I)c(OCCN(C)C)c2)cc1Cl` was 5.01%; that for `CCOC(=O)C(CO)NC(=O)c1ccc([N+](=O)[O-])o1` (stereo not given) was 5.24%. In the case of `CCN(CCCN1CCCCC1)c1nccc(Nc2ccc(Cl)cc2)n1` it was 1.18%; in that of `COc1ccccc1CCNc1ncc(F)c(N[C@@H](Cc2ccccc2)C(=O)NCCc2ccccc2)n1`, 0.24%; in that of `Cc1cccc2nc(-c3cccc(-c4cccc(NC(=O)c5ccncc5)c4)c3)[nH]c12`, 4.27%. The value for `COc1ccc2nccc(N3CCN(CCNCc4ccc5c(n4)NC(=O)CO5)CC3)c2n1` was 10.1%.

As for `O=S(=O)(Nc1ccc(CCN2CCCCC2CCN2CCCC2)cc1)c1ccc(-c2ccccc2)cc1` (stereo not given), the inhibition came to 3.63%. For `O=C(NC1CCC(N2CCCC(OCc3ccccc3)C2)CC1)c1cc2ccccc2[nH]1` (stereo not given), the inhibition is -1.89%. The value for `OC(CNCc1ccccc1OCc1ccccc1)c1cc(Br)cs1` (stereo not given) was 3.82%; that for `Cc1nc(Nc2cc(Cl)ccc2O)nc(Nc2cc(Cl)ccc2O)c1[N+](=O)[O-]` was 1.45%. On to `CCc1cc(NC(=O)Nc2ccnc3ccccc23)ccc1OC`, for which the inhibition is 11.6%.

For `CC(c1cccc(Nc2nccc(-c3c(-c4cccc(NC(=O)c5c(F)cccc5F)c4)nn4ncccc34)n2)c1)S(C)(=O)=O` (stereo not given), the inhibition is 0.35%. In the case of `O=C(Nc1cccc(CN2CCCN(Cc3ncc[nH]3)CC2)c1)c1cc2ccccc2s1` it was 3.3%. The value for `COc1ccc(C(=O)C2CCN(CCCCNC(=O)c3ccc(NC(=O)c4cc(Cl)cc(Cl)c4)cc3)CC2)cc1` was 2.05%; that for `CC(C)NCc1ccc(-c2ccc(CN3CCCC(c4ccccc4)C3)cc2)c(C(=O)NC2Cc3ccccc3C2)c1` (stereo not given) was 11%; that for `CCNC(=O)Nc1cccc(-c2cccc(-c3nc4cccc(C)c4[nH]3)c2)c1` was 3.06%. In the case of `COc1cc2nc(-c3ccc(Br)cc3)cc(N)c2cc1OC` it was 29.1%; in that of `Cc1ccc(-c2nnc3c4ccccc4c(C)nn23)cc1S(=O)(=O)N1CCN(CCO)CC1`, -0.93%. With `CNCCNCc1ccc(-c2ccc(-c3nc4cccc(C)c4[nH]3)s2)cc1`, the inhibition came out at 3.92%. As for `CCCCc1ccccc1NS(=O)(=O)c1ccc(OC)c(N2CCNCC2)c1`, the inhibition is -2.27%. Consider `O=C(/C=C/c1ccc(Cl)cc1)NCCCCCN1CCCC(C(=O)Nc2ccc(Cl)c(Cl)c2)C1` (stereo not given), for which the inhibition came out at 1.59%.

Turning to `CCNc1cc(C(=O)N[C@@H](Cc2ccccc2)[C@H](O)CNC2(CCC(C)C)CC2)cc(N2CCCCS2(=O)=O)c1`, the inhibition is -0.78%. In the case of `Nc1cc(-c2cccc(Cl)c2)nn1-c1ccnc2cc(Cl)ccc12` it was -4.37%; in that of `Nc1cc(-c2ccc3c(N)nccc3c2)ccc1Cl`, 1.32%; in that of `O=C(Nc1ccc(N2CCN(c3ncccc3C(F)(F)F)CC2)nc1)c1cccs1`, 0.38%. `CN(Cc1ccc(C#N)cc1)C1CCN(c2cc(NC(=O)c3ccc(F)cc3)ccn2)CC1`: the inhibition is -1.93%. The value for `COc1ccc(NC(=O)NC2CCN(c3ccnc4cc(Cl)ccc34)C2)cc1` (stereo not given) was 1.86%. The value for `CCCC1(NC[C@@H](O)[C@H](Cc2ccccc2)NC(=O)c2cc(NCC)cc(N3CCCCS3(=O)=O)c2)CCCCC1` was 4.36%; that for `Cc1cc(NCc2ccc(F)cc2)nc2cc(O)ccc12` was 1.59%. The value for `COc1cc(Cc2cnc(N)nc2N)cc(OC)c1OCCCCC(=O)O` was 0.75%.

In the case of `c1cc(CN2CCC(CCN3CCCCC3)CC2)cc(-c2csc(-c3nc4ccccc4[nH]3)c2)c1`, the inhibition came out at 4.01%.

In the case of `COc1cccc(C2CCCN(CCCCNC(=O)c3ccc(NC(=O)c4ccc(Cl)cc4)cc3)C2)c1` (stereo not given), the inhibition was 3.02%. The value for `O=C(Cc1cccc(Cl)c1)Nc1cccc(-c2c[nH]c3nc(Nc4cccc(O)c4)ncc23)c1` was -0.68%; that for `N#CCc1ccc(Nc2nccc(Nc3ccc(Oc4ccccc4)cc3)n2)cc1` was 1.09%.

In the case of `COc1ccc(CNC2CCN(C)CC2)cc1-c1ccc(S(=O)(=O)NCCc2ccccn2)c(F)c1`, the inhibition came to 4.77%. The value for `O=C(NCc1cccc(C(F)(F)F)c1)[C@@H]1CCCN1C(=O)c1ccc(O)c(-c2ccc(Cl)c(Cl)c2)c1` was 0.24%.
